Inconclusive results are not listed. Calls of active or inactive are those of the source. Calls come from the whole dose curve; as a rule, active = well fitted cell-killing curve with a large enough effect; inconclusive = small, poorly fitted or top-dose-only effect; inactive = no such curve, though single readings can be large or run the other way.

A short description of this assay: qHTS of pediatric cancer cell lines to identify multiple opportunities for drug repurposing: Primary screen for Rh41 cells (AID 1347108).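 Note: luminescence drop marks cytotoxic hits; nearly all actives have a fitted effect of over 70% in size.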 As to conditions: Rh41 rhabdomyosarcoma viability, CellTiter-Glo luminescence, 48 h; series mostly up to 46 µM; activity change, negative = cytotoxic: at the top concentration. The gist of the method:
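Primary screen of approved and investigational compounds on cells in growth media at 37 degrees C, 5% CO2. MIPE set at 11-point and NPC set at 8-point dilutions; viability scored by ATP-based luminescence at 48 hours.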
`Cc1ncc(CO)c(C=O)c1O`: the “activity change, negative = cytotoxic” value is 14.9% (inactive).
`CCN1CCCC(OC(=O)C(c2ccccc2)c2ccccc2)C1` (stereo unspecified): the “activity change, negative = cytotoxic” value was 2.76% (inactive).
Take `O=[N+]([O-])c1cccc(S(=O)(=O)NCCNS(=O)(=O)c2cccc([N+](=O)[O-])c2)c1`: the “activity change, negative = cytotoxic” value is 8.31% (inactive).
`O=S(c1cc(Cl)cc(Cl)c1O)c1cc(Cl)cc(Cl)c1O`: the “activity change, negative = cytotoxic” value was 15.6% (inactive).
As for `C[C@@H](O)[C@H]1C(=O)N2C(C(=O)O)=C([C@H]3CCCO3)S[C@H]12`, the “activity change, negative = cytotoxic” value is 19.7% (inactive).
Regarding `CC(C)(C)NCC(O)COc1cccc2c1C[C@H](O)[C@H](O)C2` (stereo partly specified), the “activity change, negative = cytotoxic” value is 36.2% (inactive).
In the case of `CCN(CC)CCNC(=O)COc1ccc(OC)cc1` it was 6.93% (inactive); in that of `CC(=O)O[C@]1(C(C)=O)CC[C@H]2[C@@H]3C=C(C)C4=CC(=O)CC[C@]4(C)[C@H]3CC[C@@]21C`, 30.4% (inactive).
For the compound `O=C1C(=O)c2ccccc2C(O)=C1C1CCC(c2ccc(Cl)cc2)CC1` (stereo unspecified), the “activity change, negative = cytotoxic” value was 16.8% (inactive).
`CCC(CC)(CC(=O)Nc1cccc(/C=C/c2nc(C3CCC3)cs2)c1)C(=O)O`: the “activity change, negative = cytotoxic” value is 15.2% (inactive).
The result for `COC(=O)C(c1ccccc1Cl)N1CCc2sccc2C1` (stereo unspecified) reads 13.6% (inactive); that for `CCCc1ncc(C[n+]2ccccc2C)c(N)n1`, 2.8% (inactive); that for `CCCCC(CC)COC(=O)c1ccc(N(C)C)cc1` (stereo unspecified), 9.94% (inactive).
In the case of `COc1ccc(CCN(C)CCCN2CCc3cc(OC)c(OC)cc3CC2=O)cc1OC` it was 3.43% (inactive); in that of `Cc1ccccc1OCC(O)CO` (stereo unspecified), 13.3% (inactive).
In the case of `N#C/C(=C1\SCC(c2ccccc2Cl)S1)n1ccnc1` (stereo unspecified) it was 8.96% (inactive).
For the compound `O=C(O)Cc1csc(-c2ccc(Cl)cc2)n1`, the “activity change, negative = cytotoxic” value was 12.3% (inactive).
The result for `N/C(=N\N=C\c1ccc(Cl)cc1)N/N=C/c1ccc(Cl)cc1` reads -0.0606% (inactive).
For the compound `C#C[C@]1(O)CC[C@H]2[C@@H]3CCC4=Cc5oncc5C[C@]4(C)[C@H]3CC[C@@]21C`, the “activity change, negative = cytotoxic” value is 10.8% (inactive).
As for `C[N+]1(CC2COC(c3ccccc3)(C3CCCCC3)O2)CCCCC1` (stereo unspecified), the “activity change, negative = cytotoxic” value was 10.3% (inactive).
As for `Cc1cc(C)cc(OCC2CNC(=O)O2)c1` (stereo unspecified), the “activity change, negative = cytotoxic” value is 10.4% (inactive).
In the case of `CN(C)CCC[C@@]1(c2ccc(F)cc2)OCc2cc(C#N)ccc21` it was 0.975% (inactive); in that of `CCOc1ccccc1C(N)=O`, 3.53% (inactive); in that of `CC(C)[C@@H]1CC[C@@H](C)CC1=O`, 6% (inactive).
In the case of `CC1=C(C(=O)O)N2C(=O)[C@@H](NC(=O)[C@H](N)c3ccccc3)[C@H]2SC1` it was 25% (inactive); in that of `CCCCOC(=O)CC(CC(=O)OCCCC)(OC(C)=O)C(=O)OCCCC`, 9.48% (inactive); in that of `NS(=O)(=O)c1ccc(Cl)c(S(N)(=O)=O)c1`, 8.79% (inactive).
In the case of `Cc1cc2c(OCC(CNC(C)(C)C)OC(=O)c3ccccc3)cccc2[nH]1` (stereo unspecified) it was 22.6% (inactive); in that of `CCC(Cc1c(I)cc(I)c(N)c1I)C(=O)O` (stereo unspecified), 23.6% (inactive).
As for `C#C[C@]1(O)CC[C@H]2[C@@H]3[C@H](C)CC4=C(CCC(=O)C4)[C@H]3CC[C@@]21C`, the “activity change, negative = cytotoxic” value was 9.25% (inactive).
With `COc1ccc(CN(CCN(C)C)c2ncccn2)cc1`, the “activity change, negative = cytotoxic” value is 6.32% (inactive).
In the case of `COc1cc(C(=O)NCc2ccc(OCCN(C)C)cc2)cc(OC)c1OC` it was -5.75% (inactive); in that of `CC(O)Cn1cnc2c1c(=O)n(C)c(=O)n2C` (stereo unspecified), 2.46% (inactive); in that of `Oc1ccccc1C=NCc1ccccc1`, 21.4% (inactive).
In the case of `O=C(O)P(=O)(O)O` it was 33.1% (inactive).
As to `CC[C@H](c1ccc(O)cc1)[C@@H](CC)c1ccc(O)cc1`, the “activity change, negative = cytotoxic” value is -2.84% (inactive).

These data come from PubChem BioAssay (NCATS).
